Article PMC12820563, “FoxP3 forms a head-to-head dimer in vivo and stabilizes its multimerization on adjacent microsatellites”
In all, about 16,000 sequences were measured (“rpm ratio (pull-down/input)”: median about 0.5, highest 2% from about 5.5 on). The sample as a whole holds a higher share of the highest values than the screen did.

Molecular target: T1, MBP-FoxP3dN (Mus musculus, UniProt Q99JB6 188-423)
T1 sequence: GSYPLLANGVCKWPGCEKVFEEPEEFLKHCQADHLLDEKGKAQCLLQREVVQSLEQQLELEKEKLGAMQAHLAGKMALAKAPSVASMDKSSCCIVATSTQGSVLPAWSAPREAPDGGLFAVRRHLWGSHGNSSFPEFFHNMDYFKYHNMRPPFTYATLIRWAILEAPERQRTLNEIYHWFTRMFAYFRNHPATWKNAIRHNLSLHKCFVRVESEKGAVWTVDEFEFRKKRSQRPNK
Test: PD-seq (MBP pull-down with sequencing); 20 mM Tris-HCl pH 7.5, 100 mM NaCl, 1.5 mM MgCl2, 0.4 uM protein, 0.1 uM dsDNA library, 30 min, room temperature, amylose pull-down; high values mean tight binding
Conditions: protein: recombinant; tags: His6-MBP; chain copies: 2; dsDNA, one strand shown
In short: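 Binding is reads-per-million enrichment of pull-down over input, with replicates pooled. It comes from 30 min room-temperature incubation in Tris pH 7.5 buffer with NaCl and MgCl2 of 0.4 µM His6-MBP-tagged, N-terminally truncated mouse FoxP3 or FoxP1 fragment from E. coli with 0.1 µM Klenow-filled degenerate double-stranded DNA library, followed by amylose resin capture, three washes and Illumina sequencing of the released DNA.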

Row | Sequence | binding signal
1 | GATGATTGTTCTCCCAGCTGATGAATTTGCCTTTTCGAGTAAACAAATTTTCCTAATCTTTCTGTTCAAGCGCCATCTAC | 2.1 RPM ratio (pull-down/input)
2 | GATGATTGTTCTCCCAGCTGATGAATTTTTGCATTCGAGTAAACAAATTTTCCTAATCTTTCTGTTCAAGCGCCATCTAC | 6.58 RPM ratio (pull-down/input)
3 | GATGATTGTTCTCCCAGCTGATGAATTCTTAGCCTCGAGTAAACAAATTTTCCTAATCTTTCTGTTCAAGCGCCATCTAC | 0.373 RPM ratio (pull-down/input)
4 | GATGATTGTTCTCCCAGCTGATGAATTGTAACCATCGAGTAAACAAATTTTCCTAATCTTTCTGTTCAAGCGCCATCTAC | 1.1 RPM ratio (pull-down/input)
5 | GATGATTGTTCTCCCAGCTGATGAATTGCCACACTCGAGTAAACAAATTTTCCTAATCTTTCTGTTCAAGCGCCATCTAC | 1.52 RPM ratio (pull-down/input)
6 | GATGATTGTTCTCCCAGCTGATGAATTCGATGCATCGAGTAAACAAATTTTCCTAATCTTTCTGTTCAAGCGCCATCTAC | 1.84 RPM ratio (pull-down/input)
7 | GATGATTGTTCTCCCAGCTGATGAATTTTTGGGGTCGAGTAAACAAATTTTCCTAATCTTTCTGTTCAAGCGCCATCTAC | 0.233 RPM ratio (pull-down/input)
8 | GATGATTGTTCTCCCAGCTGATGAATTGCCCGAGTCGAGTAAACAAATTTTCCTAATCTTTCTGTTCAAGCGCCATCTAC | 0.303 RPM ratio (pull-down/input)
9 | GATGATTGTTCTCCCAGCTGATGAATTCACGCATTCGAGTAAACAAATTTTCCTAATCTTTCTGTTCAAGCGCCATCTAC | 5.67 RPM ratio (pull-down/input)
10 | GATGATTGTTCTCCCAGCTGATGAATTTTGTTTTTCGAGTAAACAAATTTTCCTAATCTTTCTGTTCAAGCGCCATCTAC | 7.43 RPM ratio (pull-down/input)
11 | GATGATTGTTCTCCCAGCTGATGAATTCTGTATATCGAGTAAACAAATTTTCCTAATCTTTCTGTTCAAGCGCCATCTAC | 5.72 RPM ratio (pull-down/input)
12 | GATGATTGTTCTCCCAGCTGATGAATTGGTGGCTTCGAGTAAACAAATTTTCCTAATCTTTCTGTTCAAGCGCCATCTAC | 0.748 RPM ratio (pull-down/input)
13 | GATGATTGTTCTCCCAGCTGATGAATTCTCCGCATCGAGTAAACAAATTTTCCTAATCTTTCTGTTCAAGCGCCATCTAC | 0.8 RPM ratio (pull-down/input)
14 | GATGATTGTTCTCCCAGCTGATGAATTATTCCATTCGAGTAAACAAATTTTCCTAATCTTTCTGTTCAAGCGCCATCTAC | 0.434 RPM ratio (pull-down/input)
15 | GATGATTGTTCTCCCAGCTGATGAATTGATTCTCTCGAGTAAACAAATTTTCCTAATCTTTCTGTTCAAGCGCCATCTAC | 0.395 RPM ratio (pull-down/input)
16 | GATGATTGTTCTCCCAGCTGATGAATTCTGTGTATCGAGTAAACAAATTTTCCTAATCTTTCTGTTCAAGCGCCATCTAC | 5.85 RPM ratio (pull-down/input)
17 | GATGATTGTTCTCCCAGCTGATGAATTTCTTTGTTCGAGTAAACAAATTTTCCTAATCTTTCTGTTCAAGCGCCATCTAC | 2.28 RPM ratio (pull-down/input)
18 | GATGATTGTTCTCCCAGCTGATGAATTCACAGCATCGAGTAAACAAATTTTCCTAATCTTTCTGTTCAAGCGCCATCTAC | 0.801 RPM ratio (pull-down/input)

Row | Sequence | binding signal
19 | GATGATTGTTCTCCCAGCTGATGAATTTATTTCTTCGAGTAAACAAATTTTCCTAATCTTTCTGTTCAAGCGCCATCTAC | 3.01 RPM ratio (pull-down/input)
20 | GATGATTGTTCTCCCAGCTGATGAATTCACGGTTTCGAGTAAACAAATTTTCCTAATCTTTCTGTTCAAGCGCCATCTAC | 0.47 RPM ratio (pull-down/input)
21 | GATGATTGTTCTCCCAGCTGATGAATTGTGTATATCGAGTAAACAAATTTTCCTAATCTTTCTGTTCAAGCGCCATCTAC | 6.5 RPM ratio (pull-down/input)
22 | GATGATTGTTCTCCCAGCTGATGAATTGTGTTTATCGAGTAAACAAATTTTCCTAATCTTTCTGTTCAAGCGCCATCTAC | 8.53 RPM ratio (pull-down/input)
23 | GATGATTGTTCTCCCAGCTGATGAATTTATTTTATCGAGTAAACAAATTTTCCTAATCTTTCTGTTCAAGCGCCATCTAC | 3.67 RPM ratio (pull-down/input)
24 | GATGATTGTTCTCCCAGCTGATGAATTCGGCAAGTCGAGTAAACAAATTTTCCTAATCTTTCTGTTCAAGCGCCATCTAC | 1.34 RPM ratio (pull-down/input)
25 | GATGATTGTTCTCCCAGCTGATGAATTGGGTCATTCGAGTAAACAAATTTTCCTAATCTTTCTGTTCAAGCGCCATCTAC | 0.64 RPM ratio (pull-down/input)
26 | GATGATTGTTCTCCCAGCTGATGAATTTGCCATTTCGAGTAAACAAATTTTCCTAATCTTTCTGTTCAAGCGCCATCTAC | 2.91 RPM ratio (pull-down/input)
27 | GATGATTGTTCTCCCAGCTGATGAATTCGTAGCATCGAGTAAACAAATTTTCCTAATCTTTCTGTTCAAGCGCCATCTAC | 1.31 RPM ratio (pull-down/input)
28 | GATGATTGTTCTCCCAGCTGATGAATTCCCCCACTCGAGTAAACAAATTTTCCTAATCTTTCTGTTCAAGCGCCATCTAC | 0.253 RPM ratio (pull-down/input)
29 | GATGATTGTTCTCCCAGCTGATGAATTTTCCTTATCGAGTAAACAAATTTTCCTAATCTTTCTGTTCAAGCGCCATCTAC | 0.31 RPM ratio (pull-down/input)
30 | GATGATTGTTCTCCCAGCTGATGAATTTACCGCATCGAGTAAACAAATTTTCCTAATCTTTCTGTTCAAGCGCCATCTAC | 1.17 RPM ratio (pull-down/input)
31 | GATGATTGTTCTCCCAGCTGATGAATTGTTTGATTCGAGTAAACAAATTTTCCTAATCTTTCTGTTCAAGCGCCATCTAC | 2.06 RPM ratio (pull-down/input)
32 | GATGATTGTTCTCCCAGCTGATGAATTCGGACCATCGAGTAAACAAATTTTCCTAATCTTTCTGTTCAAGCGCCATCTAC | 0.399 RPM ratio (pull-down/input)
33 | GATGATTGTTCTCCCAGCTGATGAATTGAATAGATCGAGTAAACAAATTTTCCTAATCTTTCTGTTCAAGCGCCATCTAC | 0.257 RPM ratio (pull-down/input)
34 | GATGATTGTTCTCCCAGCTGATGAATTGGGAACTTCGAGTAAACAAATTTTCCTAATCTTTCTGTTCAAGCGCCATCTAC | 0.252 RPM ratio (pull-down/input)
35 | GATGATTGTTCTCCCAGCTGATGAATTTCCGTGGTCGAGTAAACAAATTTTCCTAATCTTTCTGTTCAAGCGCCATCTAC | 0.282 RPM ratio (pull-down/input)
